The campaign covered roughly 16,000 compounds. About 2,600 (16%) were called active. Inconclusive results (about 20%) are left out. These entries were drawn from the full list. Unmarked numbers belong to inactive results. Calls come from the whole dose curve; as a rule, active = well fitted curve in the direction sought with a large enough effect; inconclusive = small, poorly fitted or top-dose-only effect, or effect the other way; inactive = no such curve, though single readings can be large or run the other way.

Usually AC50 stands for the concentration giving half of the maximal activity seen.
% is set by controls: 0 for no effect and ±100 for the full control effect.

The experiment deals with Cytochrome P450 2D6 (Homo sapiens) (UniProt P10635). Kind of experiment: Cytochrome panel assay with activity outcomes. The following applies: recombinant CYP, pro-luciferin dealkylation, luminescence, p450-cyp2d6; series mostly up to 57.1 µM.
Sequence of Cytochrome P450 2D6 (Homo sapiens) (P10635 whole entry, looked up): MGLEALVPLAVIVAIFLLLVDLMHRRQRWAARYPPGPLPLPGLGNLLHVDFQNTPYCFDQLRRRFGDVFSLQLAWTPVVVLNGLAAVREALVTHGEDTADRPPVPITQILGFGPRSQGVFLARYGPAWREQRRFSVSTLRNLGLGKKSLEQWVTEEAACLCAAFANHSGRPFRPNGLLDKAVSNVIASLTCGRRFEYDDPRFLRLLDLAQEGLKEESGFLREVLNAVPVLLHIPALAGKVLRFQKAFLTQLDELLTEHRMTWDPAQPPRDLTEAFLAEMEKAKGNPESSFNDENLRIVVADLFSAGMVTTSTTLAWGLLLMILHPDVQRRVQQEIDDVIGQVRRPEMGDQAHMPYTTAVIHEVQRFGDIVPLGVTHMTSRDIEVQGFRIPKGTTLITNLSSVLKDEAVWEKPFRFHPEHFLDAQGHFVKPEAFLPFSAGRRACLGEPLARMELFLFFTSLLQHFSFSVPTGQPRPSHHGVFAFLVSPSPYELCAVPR
Consider `O=C(c1cccc(F)c1)N1CCC2(CC1)CN(c1ccc(-c3ccccc3)cc1)C2`, for which the AC50 result is “inactive”.
Same read-out and setting: then `COC(=O)c1ccc(Cl)c(NC(=O)c2ccc(-c3ccccc3)cc2)c1`, with “inactive”.
Regarding `N#CC(c1ccccn1)(c1ncc(C(F)(F)F)cc1Cl)N1CCOCC1` (centres undefined), the AC50 entry was “inactive”.
Consider `Cc1nc2ccccn2c1C(=O)N/N=C/c1ccccc1[N+](=O)[O-]`, for which the AC50 entry was “inactive”.
On the same count and under the same terms, the figure for `COc1ccccc1CNc1cc(-c2ccccc2OC)ncn1` is 20 µM (active); for `CCn1c(-c2ccccc2Cl)nn(CC(=O)Nc2ccccc2OC)c1=S` it is “inactive”; for `COc1ccccc1N/C(=N/S(=O)(=O)c1ccc(C)cc1)c1ccc(Cl)cc1` it is “inactive”.
Same read-out and setting: the figure for `Cc1cccc(CNc2nc(-c3ccoc3)nc3ccccc23)c1` is 10 µM (active); for `O=C(CN1C(=O)NC2(CCCC2)C1=O)NCCC1=CCCCC1` it is “inactive”.
The same measure, in the same setting: then `Cc1cccc(NC(=S)N(CCc2nc3cc(C)c(C)cc3[nH]2)Cc2cccnc2)c1`, with 3.16 µM (active); and `Cc1cc(C(=O)Nc2ccc(N3CCOCC3)cc2)c2ccccc2n1`, with 14.1 µM (active).
As for `O=C(NC1CCCc2ccccc21)c1ccc(=O)[nH]c1` (centres undefined), the half-maximal activity concentration (AC50) was 28.2 µM (active).
With `O=C1C2=CC[C@@H]3C(=O)N(c4ccc(F)cc4F)C(=O)[C@H]3[C@H]2[C@H](O)[C@H]2O[C@H]12`, the activity, negative = inhibition is 6.42% [at 11.4 µM].
As to `c1ncc(-c2ccc3c(c2)OCO3)c(NCCc2cnc[nH]2)n1`, the AC50 was 2.51 µM (active).
On the same count and under the same terms, then `CC(=O)c1c(C(C)=O)c(C)n(NC(=O)c2ccncc2)c1C`, with “inactive”.
With `O=C(CCN1CCc2ccccc2C1)Nc1ccc(F)cc1`, the AC50 was 2.24 µM (active).
As for `Cc1cc(NC(=O)C2CCCCC2)nc2c1c(=O)oc1ccccc12`, the AC50 was 20 µM (active).
Turning to `O=C1C2C3C=CC(C3)C2C(=O)N1/N=C/c1cn(Cc2ccc(F)cc2)c2ccccc12` (centres undefined), the AC50 result is “inactive”.
In the case of `CCOC(=O)c1ccc(N)cc1`, the AC50 result is “inactive”.
The same measure, in the same setting: the entry for `CC(C)C(NC(=O)C12CC3CC(CC(C3)C1)C2)C(=O)NC1=NCCS1` (centres undefined) is “inactive”; for `CCCOc1ccc(/C=C/C(=O)Nc2ccc([N+](=O)[O-])cc2C)cc1OC` it is “inactive”; for `COc1ccc2[nH]c(C(=O)c3ccccc3)cc2c1` it is “inactive”.
`CN1CCN(CCCBr)CC1`: the activity, negative = inhibition was 3.38% [at 11.4 µM].
Regarding `NC(=S)SCCC(=O)O`, the activity, negative = inhibition is 4.51% [at 11.4 µM].
As for `CCCCN(C(=O)Nc1ccc(OCC)cc1)C1CCN(C(C)=O)CC1`, the AC50 entry is “inactive”.
The same measure, in the same setting: then `O=C(O)c1cc2cc(Cl)ccc2oc1=O`, with “inactive”; and `O=C(c1cnccn1)N1CCC2(CCCN(c3ccccc3)C2)CC1`, with “inactive”.
On the same count and under the same terms, then `O=C(O)c1cc(=O)cc(C(=O)O)[nH]1`, with “inactive”.
On the same count and under the same terms, the entry for `CS(=O)(=O)N1CCC[C@@]2(CCN(C(=O)Nc3ccccc3)C2)C1` is “inactive”; for `Cc1nn(Cc2ccc(Cl)cc2Cl)c(C)c1NC(=O)c1sc2ccccc2c1Cl` it is “inactive”.
With `Fc1ccc2c(c1)C1C=CCC1C(c1cc3c(cc1Br)OCO3)N2` (centres undefined), the AC50 result is “inactive”.
On to `COc1ccc(-n2c(=O)c(CCc3ccccc3)nc3cnc(N4CCN(C)CC4)nc32)cc1`, for which the AC50 result was “inactive”.
The same measure, in the same setting: the entry for `COc1cc(C2C(C#N)=C(N)OC3=C2C(=O)CCC3)cc(OC)c1OC(=O)N1CCOCC1` (centres undefined) is “inactive”; for `CCC(C(=O)Nc1cccc(C(F)(F)F)c1)c1ccccc1` (centres undefined) it is “inactive”; for `CCCCCCC1CC(C)(/C(C)=N/NC(N)=O)OC1=O` (centres undefined) it is “inactive”.
Consider `CC(=O)c1c(C)nc(-c2ccccc2)n1O`, for which the AC50 entry is “inactive”.
As for `CC1(C)C2([N+](=O)[O-])CN3CC1([N+](=O)[O-])CN(C2)C3c1ccccc1` (centres undefined), the AC50 entry is “inactive”.
On to `CC1(C)[C@@H]2CC[C@]1(C)[C@@H](OC(=O)CSC#N)C2`, for which the activity, negative = inhibition was -15% [at 11.4 µM].
With `Cn1c(=O)[nH]c2ncn(C)c2c1=O`, the AC50 result was “inactive”.
As to `CO[C@@H]1/C=C\O[C@]2(C)Oc3c(C)c(O)c4c(O)c(cc(O)c4c3C2=O)NC(=O)/C(C)=C\C=C/[C@H](C)[C@@H](O)[C@H](C)[C@H](O)[C@H](C)[C@H](OC(C)=O)[C@@H]1C`, the activity, negative = inhibition was 11.7% [at 11.4 µM].
As to `Cc1ccc(N=Nc2c(N)n(-c3ccccc3)[nH]c2=O)cc1`, the AC50 result is “inactive”.
Still for that read-out and setting: the entry for `Cn1cc(C(=O)c2ccc(Cl)cc2Cl)cc1C(=O)O` is “inactive”; for `c1ccc2sc(SCN(C3CCCCC3)C3CCCCC3)nc2c1` it is 1.58 µM (active); for `CO/N=C(\C(=O)N[C@@H]1C(=O)N2C(C(=O)O)=C(COC(N)=O)CS[C@@H]12)c1ccco1` it is “inactive”.
Take `C#C[C@]1(O)CC[C@@H]2[C@H]3CCc4cc(OC)ccc4[C@@H]3CC[C@@]21C`: the AC50 result is “inactive”.
Take `Cc1ccccc1-c1ccc2ncnc(N3CCN(C)CC3)c2c1`: the AC50 result was “inactive”.
On the same count and under the same terms, the entry for `COCC(=O)N1CCC2(CC1)CCN(C(=O)Nc1cccc(F)c1)CC2` is “inactive”.
As for `COc1cccc(-c2cncnc2NCc2ccccc2OC)c1`, the half-maximal activity concentration (AC50) was 7.94 µM (active).
The same measure, in the same setting: then `CCOC(=O)c1sc(N(Cc2ccccc2)C(=O)CN2C(=O)CN(C)C2=O)nc1C`, with “inactive”; and `Cc1ccccc1Cn1cc(NC(=O)CSc2nc3c(c(C(F)(F)F)n2)CCc2ccccc2-3)cn1`, with “inactive”; and `Nc1nc(-c2ccccc2)cc(-c2ccccc2O)n1`, with “inactive”.
Still for that read-out and setting: then `COc1cc([C@H](O)C(=O)O)ccc1O`, with “inactive”.
Take `COC(=O)[C@@H]1CC[C@H](C)[C@@H](c2ccc(C)cc2)N1C(=O)c1ccc(/C=N\O[C@@H](C)CN2CCCCc3nc(C)c(C)cc32)cc1`: the activity, negative = inhibition was -20.9% [at 11.4 µM].
With `CC(C)CO/N=C1/C[C@@H](O)[C@@H](O)[C@@H]2[C@@H]3C(=O)N(Cc4ccc5c(c4)OCO5)C(=O)[C@H]3CC[C@@H]12`, the activity, negative = inhibition was -15.9% [at 11.4 µM].
With `CC(C)c1ccc(N2C(=O)CC(Sc3nc4ccccc4o3)C2=O)cc1` (centres undefined), the AC50 entry is “inactive”.
`O=C(NCCc1ccc(Cl)cc1)Nc1cccc(Cl)c1`: the half-maximal activity concentration (AC50) is 0.891 µM (active).
With `COc1cccc(-c2cc(C(=O)N/N=C/c3ccc(OC)c(COC(C)=O)c3)c3ccccc3n2)c1`, the AC50 entry was “inactive”.
As to `c1ccc(C2=NN[C@@H]3c4ccccc4-c4ccccc4N3C2)cc1`, the activity, negative = inhibition is -17.6% [at 11.4 µM].
As for `S=C(Nc1ccccc1)N1CCCCC1`, the AC50 result was “inactive”.
Turning to `C/C=C\C[C@H](C)[C@H](O)[C@H]1C(=O)N[C@@H](CC)C(=O)N(C)CC(=O)N(C)[C@@H](CC(C)C)C(=O)N[C@@H](C(C)C)C(=O)N(C)[C@@H](CC(C)C)C(=O)N[C@@H](C)C(=O)N[C@@H](C)C(=O)N(C)[C@@H](CC(C)C)C(=O)N(C)[C@@H](CC(C)C)C(=O)N(C)[C@@H](C(C)C)C(=O)N1C`, the activity, negative = inhibition is -1.21% [at 25.6 µM].
On to `Cn1c(=O)c(-c2ccc(F)cc2)nc2cnc(Oc3ccccc3)nc21`, for which the AC50 result is “inactive”.
Turning to `O=C(CN1CCN(c2ncccn2)CC1)NCCC1=CCCCC1`, the AC50 was 2.82 µM (active).
With `CC[C@H](C)C(=O)O[C@@H]1C[C@H](C)C=C2C=C[C@H](C)[C@@H](CC[C@H]3C[C@@H](O)CC(=O)O3)[C@H]21`, the AC50 entry was “inactive”.
Still for that read-out and setting: then `Cc1nc(Cl)c(C#N)cc1-c1ccccc1`, with “inactive”.
On the same count and under the same terms, then `Cc1cc(C)n(-c2cc(N3CCN(C(=O)c4ccc(C(C)(C)C)cc4)CC3)ccc2[N+](=O)[O-])n1`, with “inactive”.
For `COC(=O)C/C=C\[C@@H](C)[C@@H](CO)NS(=O)(=O)c1ccc(C)cc1`, the activity, negative = inhibition was -2.05% [at 11.4 µM].
Regarding `Cc1cccc(NC(=O)CC2Nc3cccc4cccc(c34)NC2=O)c1` (centres undefined), the AC50 is 14.1 µM (active).
The same measure, in the same setting: then `CCC(C)NC(=O)C1CCCN(C(=O)NC2CCCCC2)C1` (centres undefined), with “inactive”.
On the same count and under the same terms, the entry for `CC(=O)c1c(N=CN(C)C)nc(C)nc1-c1ccccc1` is “inactive”; for `N[C@@H](C(=O)O)c1cc(O)ccc1Cl` it is “inactive”; for `Cc1noc(C)c1-c1nccc(N2CCN(C)CC2)n1` it is “inactive”.
Same read-out and setting: then `FC(F)(F)c1cccc(N2CCN(CC3CC4C=CC3C4)CC2)c1` (centres undefined), with 2.51 µM (active); and `CCOC(=O)CSc1n[nH]c(NC(=O)c2ccccc2)n1`, with “inactive”.
As to `CC(=O)O[C@]1(C(C)=O)CC[C@@H]2[C@@H]3C=C(Cl)C4=CC(=O)[C@H]5C[C@@H]5[C@]4(C)[C@H]3CC[C@]21C`, the AC50 entry was “inactive”.
Consider `C[C@@H]1C(=O)N(C)C(=O)c2nc[nH]c21`, for which the AC50 result was “inactive”.
On the same count and under the same terms, the entry for `Cc1ccc(OCC(=O)NC2=NCCS2)cc1` is “inactive”.
Take `O=C(O)c1cccc2cccc(-c3cccc4cccc(C(=O)O)c34)c12`: the activity, negative = inhibition is -12.7% [at 11.4 µM].
In the case of `COc1ccccc1-c1nnc(NC(C)=O)s1`, the AC50 result is “inactive”.
With `COc1ccccc1Nc1nc(-c2sc(NC(=O)c3ccc([N+](=O)[O-])cc3)nc2C)cs1`, the AC50 entry is “inactive”.
The same measure, in the same setting: then `COCC(=O)N1CCC2(CC1)CCN(C(=O)Nc1ccc(OC)cc1)CC2`, with “inactive”.
The same measure, in the same setting: then `c1csc(CNc2ccnc(-c3ccoc3)n2)c1`, with 3.16 µM (active).
On to `CC(C)/C(=N/[N+](C)(C)C)c1ccccc1`, for which the activity, negative = inhibition is 6.75% [at 11.4 µM].
For `Cc1ccc(NC(=O)/C(=C\c2cccnc2)NC(=O)c2ccco2)cc1`, the AC50 entry was “inactive”.
With `CO[C@@H]1/C=C\CC(=O)N[C@@H](C)C(=O)OC[C@H](NS(=O)(=O)c2ccc(C)cc2)[C@H](C)/C=C\CC(=O)OC[C@H]1C`, the activity, negative = inhibition is -18.7% [at 11.4 µM].
Take `CCC(=O)Nc1cccc(NC(=O)c2cccc([N+](=O)[O-])c2)c1`: the AC50 result is “inactive”.
Still for that read-out and setting: the entry for `Cc1ccc(S(=O)(=O)N(C)c2cc(S(=O)(=O)N3CCC(C)CC3)c(C)cc2C)cc1` is “inactive”; for `COc1ccc([C@@H]2CC(=O)c3c(O)cc(O[C@H]4O[C@@H](CO[C@H]5O[C@@H](C)[C@@H](O)[C@@H](O)[C@@H]5O)[C@@H](O)[C@@H](O)[C@@H]4O)cc3O2)cc1O` it is “inactive”.
As for `CC1(C)CC(NCc2ccc3c(c2)OCO3)CCO1` (centres undefined), the concentration at half-maximal activity (AC50) is 0.631 µM (active).
On the same count and under the same terms, the entry for `CC1(C)C(=O)C(c2ccccc2)=C2CN3C(=O)N(CCc4ccccc4)C(=O)C3(Cc3ccc(F)cc3)C=C21` (centres undefined) is “inactive”; for `COc1ccc(CNc2ncncc2-c2cccc(C#N)c2)c(OC)c1` it is 5.01 µM (active).
In the case of `O=C(Nc1ccc2ccccc2c1)[C@H]1C[C@@H]1[C@H](NP(=O)(c1ccccc1)c1ccccc1)c1ccccc1`, the AC50 entry was “inactive”.
`COCC(=O)N1CCC2(CC1)CN(C(=O)Nc1ccc(OC)cc1)C2`: the AC50 result is “inactive”.
For the molecule `Cc1ccc(/C=N\NC(=O)c2cc(OCC(F)(F)F)ccc2OCC(F)(F)F)cc1`, the AC50 entry was “inactive”.
With `CCN(CC)c1ccc(NC(=O)c2cccnc2)c(C)c1`, the AC50 result is “inactive”.
Still for that read-out and setting: then `O=C(N/N=C/c1ccc(Cl)cc1)Nc1ccccc1`, with “inactive”; and `COc1cc(CN2CCN(C(=O)CC(C)C)CC2)cc(OC)c1OC`, with “inactive”; and `Cc1ccccc1-c1ccc2ncnc(NCc3cccs3)c2c1`, with 10 µM (active).
Same read-out and setting: the entry for `CCN(CC)C(=O)CSc1nnc(-c2cc3ccccc3cc2O)n1CC` is “inactive”.
As for `CCOc1cc2[nH]c(=S)n(CCC(=O)N3CCc4ccccc4C3)c(=O)c2cc1OCC`, the AC50 entry was “inactive”.

Values taken from PubChem BioAssay AID1851 (National Center for Advancing Translational Sciences (NCATS), 2009).
